In PubChem BioAssay (NCI):
Compounds without any hit were thinned out: in the full panel of roughly 83,000, 20% have a hit.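 A percent growth of 40 corresponds to 60% growth inhibition; 0 means no net growth; -100 means all cells died. Active threshold: below 10.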 A number with no mark means an inactive call. Active and inactive are the calls of the source.

The compounds below were run on KM12 colon (assay: NCI-60 one-dose screen, 48 h (100 = growth as untreated, 0 = no growth, -100 = all killed)). Conditions: 10 µM unless noted.
Experimental: Growth inhibition of the KM12 human tumor cell line is measured as a screen for anti-cancer activity. Cells are grown in 96 well plates and exposed to the test compound for 48 hours. Compounds are tested at a single concentration, which is 10^-5 M for most compounds. The reported endpoint is percent growth (GI% or GIPRCNT), where numbers from 0 - 100% represent growth inhibition, and numbers from -100% - 0 represent cell death. For example, a value of 40 represents 60% growth inhibition. A value of 0 means no net growth occurred over the course of the experiment. A value of -40 indicates 40% of cells at the beginning of the experiment died by the end of the experiment. A value of -100 means all cells are dead at the end of the experiment.
NCI-60 Human Tumor Cell Lines Screen was performed using the standard one-dose NCI protocol, which is described in more detail at https://dtp.cancer.gov/discovery_development/nci-60/default.htm.
Compounds with GIPRCNT values below 10 were considered active. Activity score was based on GIPRCNT using the following formula: […]
Score is 0 for GIPRCNT values of 100 or above, 50 for GIPRCNT values of 0, and 100 for GIPRCNT values of -100.

SMILES | growth
O=C(Nc1nc2ccc(C(F)(F)F)cc2s1)c1cc(Cl)ccc1O | 8.91% (active)
Cc1cccc2nc3c(n12)C(=O)C(=O)c1ccccc1-3 | 90.6%
Cc1cccc(C)c1NCc1nnc(-c2ccc(O)cc2)o1 | 97%
COc1ccc2c(c1)OC13Oc4cc(OC)ccc4C=C1CCCCC3=C2 | 94.8%
Nc1c(C(=O)Nc2cccc3ccccc23)sc2nc3c(cc12)COCC3 | 40.7%
Cc1nc2sc(C(=O)Nc3ccccc3Cl)c(N)c2cc1C(C)O (stereo not given) | 56.1%
CC1CCN(CCCCCOc2ccc3oc4cc(Cl)ccc4c(=O)c3c2)CC1 | 49.5%
COc1ccccc1-c1ccc2nc(NC(=O)Nc3cc(C(F)(F)F)cc(C(F)(F)F)c3)sc2c1 | 3.63% (active)
CNS(=O)(=O)c1cccc(-c2ccc3c4c(n(C)c(=O)c3c2)-c2ccccc2C4=O)c1 | 40.7%
CCCS(=O)(=O)Nc1ccc(F)c(C(=O)c2c[nH]c3ncc(-c4ccc(OCCCC5CCCCN5)nc4)cc23)c1F (stereo not given) | 103%
N#Cc1c(-c2ccc(F)cc2)c(C#N)c2c(C#N)c(N)nn2c1N | 94.1%
Cc1nccc2c3ccc(OCc4cn(-c5ccc(Br)cc5)nn4)cc3n(CC(C)C)c12 | 44.8%
CC(/C=C/c1ccccc1)=N/NC(=O)c1ccncc1 | 105%
COc1cc(C(C)c2ccc3c(ccn3C)c2)cc(OC)c1OC (stereo not given) | 10.3%
C#CCOC(=O)[C@]1(C)CCC[C@]2(C)[C@H]3C[C@H]4C(C(C)C)=C[C@]3(CC[C@H]21)[C@@H]1C(=O)CCC(=O)[C@@H]14 | 87%
O=C(Nc1cc(Nc2ncccc2-c2ncnc3nc[nH]c23)ccc1F)c1cc(C(F)(F)F)cc(C(F)(F)F)c1 | -55.9% (active)
OCCNc1nc(NCCO)nc(Nc2ccc(C3=NN(c4cc(Cl)cc(Cl)c4)C(c4ccccc4)C3)cc2)n1 (stereo not given) | 27.9%
N#Cc1c(-c2ccc(F)cc2)nc(N=Nc2c(O)[nH]c3ccccc23)nc1N1CCOCC1 | 75.1%
COC(=O)[C@]1(C)CCC[C@]2(C)[C@H]3C[C@H]4C(C(C)C)=C[C@]3(CC[C@H]21)[C@@H]1C(=O)N(CCC#N)C(=O)[C@@H]14 | 82.7%
Nc1ccc(C2=NN(C(=O)c3cc(-c4ccc(Cl)cc4)nc4ccccc34)C(c3ccc(Cl)cc3)C2)cc1 (stereo not given) | 27.5%

SMILES | growth
COc1cc(NC(=O)Nc2cnc(Nc3ccc(N4CCOCC4)cc3)nc2Oc2ccc(C(F)(F)F)cc2)cc(OC)c1 | 103%
COc1ccc(/C=C/C(=O)/C=C(/C=C/c2ccc(OC)c(OC)c2)OB(F)F)cc1OC | 36.1%
N#CC1(C#N)C2=C(CCCC2)NC(c2c(F)cccc2Cl)C1(C#N)C#N (stereo not given) | 73.3%
C=C1C(=O)O[C@H]2[C@H]1CC/C(COC(=O)N1CCC[C@H]1C(=O)Nc1ccc(OC)c(C(N)=O)c1O)=C\CC[C@@]1(C)O[C@@H]21 | 67.2%
O=C(CCCC(=O)Nc1ccc(-n2nnc3cc(Cl)c(Cl)cc32)cc1)Nc1ccc(-n2nnc3cc(Cl)c(Cl)cc32)cc1 | 70.9%
c1ccc(Sc2ncccn2)nc1 | 106%
Nc1c(C(=O)Nc2cccc3ccccc23)sc2nc3c(cc12)CCCCC3 | 22.8%
COc1ccc(-c2nc(C#N)c(NCC(c3ccco3)N3CCCC3)o2)cc1 (stereo not given) | 33.8%
O=C1CCc2ccccc2N1 | 96.6%
C=CCn1c(SCC(=O)Nc2ccc(C(=O)/C=C/c3ccc(Cl)cc3)cc2)nnc1-c1cc(OC)c(OC)c(OC)c1 | 93.3%
COc1ccc2[nH]c(=O)c(/C=C/C(=O)c3ccccc3OC)cc2c1 | 4.37% (active)
O=C(Nc1cc(Br)ccn1)c1cc2cc(Nc3nc(-c4ccccc4)nc4ccccc34)ccc2oc1=O | 102%
COC(=O)/C=C/c1cc(OC(C)=O)c2c(c1)C(C(=O)OC)C(c1ccc(OC(C)=O)c(OC(C)=O)c1)O2 (stereo not given) | 16.5%
Cc1ccc(C2=N[C@H]3CCC[C@@H]3N(c3ccccc3)C(C(Cl)Cl)=N2)cc1 | 100%
Cc1[nH]c(N=Nc2ccccc2)nc1N=Nc1ccccc1 | 35.1%
CC(=O)c1cc2c(N)c(C(=O)Nc3ccccn3)sc2nc1C | 89.3%
C=CCn1c(SCC(=O)Nc2ccc(C(=O)/C=C/c3cc(OC)c(OC)c(OC)c3)cc2)nnc1-c1ccc(Cl)cc1 | 9.43% (active)
Nc1ccc2c(c1)C(=O)C(=O)c1c-2nc2ccccn12 | 20%
CN1CCN(CC#CCOC(=O)CNC(=O)[C@]23CCC(C)(C)C[C@H]2C2=CC[C@@H]4[C@@]5(C)CC[C@H](O)C(C)(C)[C@@H]5CC[C@@]4(C)[C@]2(C)CC3)CC1 | 94.5%
COc1ccc(C(C)c2cc(OC)c(OC)c(OC)c2)cc1 (stereo not given) | 9.1% (active)
